Sampled rows, rich in hits. Any-hit rate of the full collection: about 10%.
CCT chaperon mod = High-Throughput Screening for Modulators of Cytosolic Chaperonin Activity; purified chaperonin ATPase assay, HTRF ADP detection, 30 min; activity change, % (concentration not given with the values), hits read low; hit rate 0.3% among 360,000; in the data active means activity change below about -30%
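First, chaperonin was dispensed at 40 nM or 20 nM final depending on batch activity. Next, compounds were pinned at 76 uM and ATP added at 10 uM. After 30 min at 37 °C, ADP detection reagents ran 30 min at ambient temperature.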
Sfp PPTase inh = qHTS Assay for Inhibitors of Bacillus subtilis Sfp phosphopantetheinyl transferase (PPTase); Potency, µM, actives largely listed as inhibitors; hit rate 3.5% among 310,000; 4'-phosphopantetheinyl transferase ffp (Bacillus subtilis), Q9F4F7; Biochemical Sfp PPTase activity, qHTS;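 further: the enzyme is Sfp with the accession as filed and its product quenches rhodamine fluorescence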
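After 15 min at room temperature with compound, 15 nM Sfp received 5 uM rhodamine-CoA plus 12.5 uM BHQ-2-ybbR (50 mM Hepes pH 7.6, 10 mM MgCl2). Rate came from the fluorescence difference over 30 min, ex 525/em 598 nm.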
PLK1 PBD inh = qHTS for Inhibitors of PLK1-PDB (polo-like kinase 1 - polo-box domain): Primary Screen. Serine/threonine-protein kinase PLK1 (Homo sapiens), P53350. hit rate 2.8% among 360,000. AID 720504, 2013. Potency, µM, actives largely listed as inhibitors. Plk1 PBD binding of FITC phosphopeptide, fluorescence polarization; further: series mostly up to about 57 µM; nearly all actives have a fitted effect of over 65% in size
Target sequence (P53350 whole entry, looked up, the tested form may be a part): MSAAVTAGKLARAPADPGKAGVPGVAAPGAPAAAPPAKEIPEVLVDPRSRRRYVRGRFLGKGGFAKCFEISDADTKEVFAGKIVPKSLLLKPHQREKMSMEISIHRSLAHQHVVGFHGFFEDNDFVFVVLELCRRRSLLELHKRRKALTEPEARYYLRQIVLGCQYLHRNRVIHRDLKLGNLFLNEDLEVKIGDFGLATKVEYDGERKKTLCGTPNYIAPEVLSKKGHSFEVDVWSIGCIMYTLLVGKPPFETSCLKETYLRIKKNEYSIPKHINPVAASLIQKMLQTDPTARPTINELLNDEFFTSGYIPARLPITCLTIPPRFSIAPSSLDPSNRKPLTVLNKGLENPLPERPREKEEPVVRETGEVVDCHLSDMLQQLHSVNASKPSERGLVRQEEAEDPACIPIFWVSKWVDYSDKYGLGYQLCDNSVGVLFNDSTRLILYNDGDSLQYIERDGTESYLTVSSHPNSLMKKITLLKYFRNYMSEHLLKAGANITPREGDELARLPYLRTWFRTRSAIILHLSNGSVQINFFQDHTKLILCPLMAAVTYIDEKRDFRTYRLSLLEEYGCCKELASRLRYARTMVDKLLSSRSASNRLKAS
VDR inh = Inhibitors of the vitamin D receptor (VDR): qHTS. Vitamin D3 receptor (Homo sapiens), P11473. VDR-SRC2-3 peptide fluorescence polarization, 2 h. hit rate 0.93% among 400,000. AID 504847, 2011. Potency, µM, hits mostly inhibitors
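Reagent solutions, kept cold and dark, are dispensed first; compounds are then pinned in at 23 nl, plates briefly spun, and incubated 2 h at ambient temperature. Inhibition of VDR–SRC2-3 peptide binding is read by fluorescence polarization.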
Mm-Cpn inhibitor = Inhibitors of TCP-1 ring complex (TRiC) of Methanococcus maripaludis (MmCpn): qHTS | Chaperonin Mm-Cpn (Methanococcus maripaludis) | purified Mm-Cpn ATPase, ADP Transcreener TR-FRET | Potency, µM (titrated, usually from 76.9 µM), usual class: inhibitors | hit rate 0.031% among 330,000; further: nearly all actives have a fitted effect of over 80% in size
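Eu-cryptate anti-ADP/ADP-d2 competition gives a ratio inversely related to ADP. Enzyme at 25 nM was pre-exposed to compound for 10 min, then given 10 uM ATP for 30 min, 37°C throughout.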
G9a block = qHTS Assay for Inhibitors of Histone Lysine Methyltransferase G9a; Histone-lysine N-methyltransferase EHMT2 (Homo sapiens), Q96KQ7; AID 504332, 2011; Potency, µM (series often up to 102 µM), most hits filed as inhibitors; G9a H3K9 monomethylation, AlphaScreen, 2 h; hit rate 8.8% among 350,000; further: nearly all actives have a fitted effect of over 75% in size
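Methyltransferase reactions run at room temperature for 2 h (20 nM enzyme, 500 nM biotin-H3K9 peptide, 20 uM SAM) after a 15 min compound preincubation; product detected by AlphaScreen beads and anti-H3K9me1 antibody.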
Hits are given with their value; ! = a repeat was not active; [ ] = remark or other dose. Unless noted, the call rests on the fitted dose curve; in most records, active means well fitted curve in the direction sought with a large enough effect; inconclusive means small, poorly fitted or top-dose-only effect, or another doubt; inactive means no such curve, though single readings can be large; an effect the other way counts as inactive or inconclusive.

How did N/C(=N\OC(=O)CCCc1ccccc1)c1ccccn1 do in these assays?
CCT chaperon mod: inactive; Sfp PPTase inh: inactive; PLK1 PBD inh: inactive; VDR inh: inactive; Mm-Cpn inhibitor: inactive; G9a block: inactive

Results for CC1=CN2C(=N)/C(=C/c3ccc(C)o3)C(=O)N=C2S1 ?
CCT chaperon mod: inactive; Sfp PPTase inh: inactive; PLK1 PBD inh: inactive; VDR inh: inactive; Mm-Cpn inhibitor: inactive; G9a block: inactive

What do the screens show for `COC(=O)C1=C(CSc2nc3ccccc3s2)NC(=O)NC1c1ccc(F)cc1` (stereo not drawn)?
CCT chaperon mod: inactive; Sfp PPTase inh: inactive; PLK1 PBD inh: inconclusive; VDR inh: inactive; Mm-Cpn inhibitor: inactive; G9a block: 39.8µM

How did COc1ccc(NC(=O)CN2C(=O)/C(=C3\SC(=S)N(CCC(=O)O)C3=O)c3ccccc32)cc1 do in these assays?
CCT chaperon mod: inactive; Sfp PPTase inh: inactive; PLK1 PBD inh: 10.6µM; VDR inh: inactive; Mm-Cpn inhibitor: inactive; G9a block: inactive

How did CCn1c(=O)cc(OCC(=O)N2CCN(c3cccc(Cl)c3)CC2)c2ccccc21 do in these assays?
VDR inh: inactive; G9a block: inconclusive

Results for CCN1/C(=C/C(=O)c2ccco2)Sc2ccccc21 ?
CCT chaperon mod: inactive; Sfp PPTase inh: 50µM; PLK1 PBD inh: inconclusive; VDR inh: inactive; Mm-Cpn inhibitor: inactive; G9a block: inconclusive

What do the screens show for `N#Cc1ccc(CN2CCCC3(CCN(C(=O)c4cccc(F)c4)CC3)C2)cc1`?
Sfp PPTase inh: inactive; VDR inh: inactive; G9a block: inactive[12.7 µM]

How did CC[C@]1(c2cccc(C)c2)C(=O)N(C(=O)OC)N1C(=O)OC do in these assays?
CCT chaperon mod: inactive; Sfp PPTase inh: inactive; PLK1 PBD inh: 12µM; VDR inh: inconclusive; Mm-Cpn inhibitor: inactive; G9a block: 40µM

Results for O=C(O)/C=C\C(=O)Nc1ccc(N2CCN(c3ccc(Cl)c(Cl)c3)CC2)cc1 ?
CCT chaperon mod: inactive; Sfp PPTase inh: inactive; PLK1 PBD inh: inconclusive; VDR inh: inconclusive; Mm-Cpn inhibitor: inactive; G9a block: 32µM

What do the screens show for `COc1cccc(C(=O)N2CCN(Cc3ccccc3Br)CC2)c1`?
CCT chaperon mod: inactive; Sfp PPTase inh: inactive; PLK1 PBD inh: inactive; VDR inh: inactive; Mm-Cpn inhibitor: inactive

What do the screens show for `CSc1nn(Cc2cccc(F)c2)c(N(C(C)=O)C(C)=O)c1S(=O)(=O)c1ccccc1`?
VDR inh: inactive; G9a block: inactive

What do the screens show for `Cc1ccc(Nc2nc(N)nc(CSC(=S)N3CCN(c4ccccc4)CC3)n2)cc1`?
CCT chaperon mod: inactive; Sfp PPTase inh: inactive; PLK1 PBD inh: inactive; VDR inh: inactive; Mm-Cpn inhibitor: inactive; G9a block: 35µM

What do the screens show for `Cc1cc(C)n2nc(CNC(=O)c3ccccc3Cl)nc2n1`?
VDR inh: inactive; G9a block: inactive

Results for Cc1cc2oc(=O)cc(CN3CCCCC3C)c2cc1C (stereo not drawn) ?
CCT chaperon mod: inactive; Sfp PPTase inh: inactive; PLK1 PBD inh: inactive; VDR inh: inactive; Mm-Cpn inhibitor: inactive; G9a block: 50µM

What do the screens show for `c1coc(-c2nn3c(Cn4nnc5ccccc54)nnc3s2)c1`?
CCT chaperon mod: inactive; Sfp PPTase inh: 44.7µM; PLK1 PBD inh: 26.7µM; VDR inh: inconclusive; Mm-Cpn inhibitor: inactive; G9a block: inconclusive

Results for CCOc1ccc(NC(=O)C2CCCN(c3nnc(-n4c(C)ccc4C)s3)C2)cc1 (stereo not drawn) ?
VDR inh: inactive; G9a block: inactive

How did CCC(C)NC(=O)CC1Oc2ccc(Cl)cc2NC1=O (stereo not drawn) do in these assays?
CCT chaperon mod: inactive; Sfp PPTase inh: inactive; PLK1 PBD inh: inconclusive; VDR inh: inconclusive; Mm-Cpn inhibitor: inactive; G9a block: 45µM

What do the screens show for `Cc1ccn2c(Nc3ccccc3C)c(-c3ccc(N4CCOCC4)cc3)nc2c1`?
VDR inh: inactive; G9a block: 10µM

Assay outcomes as filed in PubChem.
